Sampled rows, rich in hits. Any-hit rate of the full collection: about 7.5%.
TSHR antag: antagonists of human thyroid stimulating hormone receptor. TSHR-expressing cells, TSH-stimulated cAMP HTRF, 2 h; hits give low values. activity change, negative = inhibition, % at 11.5 µM. 0.2% of 330,000 active. P16473;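 active means activity change below a set negative limit, meaning inhibition stronger than a set level, cut at about -70% in these data; inconclusive means activity change between two set negative limits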
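Read-out is FRET at 665 nm (cryptate excitation 337 nm) from a cryptate-tagged anti-cAMP antibody, competed by cell cAMP against cAMP-d2. Compounds are tested on freshly harvested TSHR cells challenged with 4nM TSH (EC80) for 2 hours at 37 deg C.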
VP16 counter: Gal4-VP16 reporter inhibition counter-screen; Drosophila S2 Gal4-VP16 UAS-luciferase, luminescence, 20 h; Potency, µM (series often up to 53.6 µM), inactives show at the highest dose activity, negative = inhibition, hits mostly inhibitors; 3.5% of 310,000 active;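 further: Gal4-VP16 expression switched on by copper sulfate through the metallothionein promoter; potency means the concentration at half of the fitted maximal effect; nearly all actives have a fitted effect of over 50% in size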
B2AR arrestin: beta2AR (human) beta-arrestin recruitment activity | P07550 | beta-arrestin recruitment to beta2AR, cell-based reporter | Potency, µM (top dose mostly 46.1 µM), without a hit: at the highest dose activation, actives largely listed as activators | 0.02% of 330,000 active | AID 492947;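 further: potency means the concentration at half of the fitted maximal effect; 0% = DMSO controls and full agonism = EC100 isoproterenol or metaproterenol; nearly all actives have a fitted effect of over 65% in size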
RORg inh: blocks mouse ROR gamma transcriptional activity; P51450; Drosophila S2 Gal4-RORgamma UAS-luciferase reporter, 20 h; Potency, µM (top dose mostly 53.6 µM), without a hit: at the highest dose activity change, negative = inhibition, usual class: inhibitors; 5.4% of 310,000 active; further: potency means the concentration at half of the fitted maximal effect; nearly all actives have a fitted effect of over 60% in size
Target sequence (P51450 whole entry, looked up, the tested form may be a part): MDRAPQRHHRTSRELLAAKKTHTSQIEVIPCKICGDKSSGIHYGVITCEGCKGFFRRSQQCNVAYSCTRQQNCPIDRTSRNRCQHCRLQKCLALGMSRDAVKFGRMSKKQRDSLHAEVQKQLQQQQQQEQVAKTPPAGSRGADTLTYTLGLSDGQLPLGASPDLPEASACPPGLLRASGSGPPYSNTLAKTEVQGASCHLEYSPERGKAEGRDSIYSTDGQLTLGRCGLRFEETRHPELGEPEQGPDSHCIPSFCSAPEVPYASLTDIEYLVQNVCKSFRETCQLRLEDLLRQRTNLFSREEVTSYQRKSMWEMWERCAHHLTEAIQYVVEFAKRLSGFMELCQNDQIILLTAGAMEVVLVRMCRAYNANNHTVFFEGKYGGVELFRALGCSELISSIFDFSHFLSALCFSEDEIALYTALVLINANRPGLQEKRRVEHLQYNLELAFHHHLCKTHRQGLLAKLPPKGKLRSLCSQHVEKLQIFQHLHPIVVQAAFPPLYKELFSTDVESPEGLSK
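A Gal4/UAS one-hybrid system in insect cells: metallothionein-promoter Gal4–ROR gamma fusion plus Photinus luciferase reporter. Copper sulfate 700 uM final, 20 hr ambient incubation, luminescent detection after 10 min with reagent.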
ELG1 DNA repair: ELG1-dependent DNA repair inhibition; Potency, µM (highest dose often 46.1 µM), for the others: at the top dose activity change, negative = inhibition, hits mostly inhibitors; 2.3% of 330,000 active; HEK293T ELG1-luciferase reporter, luminescence, 16 h; DNA damage induced by 5-fluorouridine; further: potency means the concentration at half of the fitted maximal effect; nearly all actives have a fitted effect of over 55% in size
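Overnight (16 hr) co-exposure of 2,000 cells/well to 5-fluorouridine and compound at 37 °C preceded detection. Luciferase was quantified via ONE-Glo luminescence; loss of signal denotes inhibition.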
* = called active by the depositor; u = inconclusive; x = no result shown; [ ] = remark or other dose. Unless noted, the call rests on the fitted dose curve; in most records, active means well fitted curve in the direction sought with a large enough effect; inconclusive means small, poorly fitted or top-dose-only effect, or another doubt; inactive means no such curve, though single readings can be large; an effect the other way counts as inactive or inconclusive. Unless noted, on the % scale 0 is the no-effect control and ±100 the full control effect.

SMILES	TSHR antag	VP16 counter	B2AR arrestin	RORg inh	ELG1 DNA repair
COc1ccc(C(=O)NC(=S)N2CC(C)OC(C)C2)cc1 (centres undefined)	-1	6.3µM*	-1%	5.6µM*	27%
CC(=O)NC1=C(NC2CCS(=O)(=O)C2)C(=O)c2ccccc2C1=O (centres undefined)	18	18µM*	-1%	u	u
Cc1ccc(CS(=O)Cc2ccc(C(=O)NC3CCCCC3)o2)cc1 (centres undefined)	10	-3%	0%	9%	4%
C/C(=N\NC(=O)C1CC1)c1cccnc1	2	-7%	-1%	0%	0%
O=C(Nc1nc(-c2cccs2)cs1)c1ccc(S(=O)(=O)N2CCCC2)cc1	u	3%	-1%	34%	16µM*
COC(=O)N1CC=CC1(C)C(=O)O (centres undefined)	x	4%	x	-5%	x
COc1cccc(-n2c(-c3ccccc3)c[nH]c2=S)c1	-18	10µM*	0%	11µM*	-12%
O=C(Nc1ccc(O)c(-c2nc3ccccc3s2)c1)c1cccs1	16	2%	-1%	43%	u
COc1ccc(C(C(=O)NCC2CCCO2)N(C(=O)CNC(=O)c2ccco2)c2cc(C)ccc2C)cc1OC (centres undefined)	20	-2%	-1%	-32%	5%
COc1cccc(/C=N/NC(=O)CNC(=O)c2cccnc2)c1O	0	-24%	-1%	18µM*	u
CC(C)(C)OC(=O)CNC(=O)c1[nH]cnc1C(=O)N[C@@H](Cc1ccccc1)C(=O)OC(C)(C)C	-8	13µM*	-1%	u	u
COc1cccc(OC)c1C(=O)OCC(=O)Nc1ccc(OC(F)(F)F)cc1	-4	-4%	0%	-22%	21µM*
CCOc1cccc(/C=N/NC(=O)c2cc(-c3cccn3C)n[nH]2)c1O	0	5µM*	0%	2.8µM*	u
CCOC(=O)CN(C(=O)CN1CCC(n2nnc3cc(C)ccc32)CC1)c1ccccc1	17	-9%	0%	2%	u
COc1cccc(/C=N/NC(N)=S)c1OCc1ccccc1Cl	-6	4µM*	0%	3.2µM*	-21%
O=C(c1cc(C(F)(F)F)cc(C(F)(F)F)c1)N1CCC2(CCCN(c3ccccc3)C2)CC1	x	-29%	x	u	x
CNC(=S)Nc1ccc(C(N)=O)cc1	27	-7%	0%	-1%	11%
Cc1cc(C)c(Cn2cnc3ccccc32)c(C)c1	-9	-56%	0%	5.6µM*	-13%
Nc1ccc(S(=O)(=O)Nc2ccccn2)cc1	15	0%	0%	6%	5%
CCOc1ccc(NC(=O)CN(c2ccc([N+](=O)[O-])cc2)S(=O)(=O)c2ccccc2)cc1	-5	0%	u	-2%[10 µM]	10µM*
COc1ccc(-c2ccc3ccccc3n2)cc1OC	1	7%	0%	-22%	u
C/C(=N\NC(=O)CN(c1ccccc1)S(C)(=O)=O)c1ccccc1O	11	3.5µM*	0%	0.71µM*	16µM*
Cc1ccc(NC(=S)N2CCN(CCN3C(=O)c4cccc5cccc(c45)C3=O)CC2)cc1	10	u	-1%	7.1µM*	u
C[C@@H]1C=CCC(=O)OC[C@H](C)C(=O)OC[C@H]2O[C@H]1C=C[C@H]2O	x	-6%[10 µM]	x	-14%[10 µM]	x
CS(=O)(=O)N1CCC2(CCCN(C(c3ccccc3)c3ccccc3)C2)CC1	x	-3%	x	18%	x
SMILES	TSHR antag	VP16 counter	B2AR arrestin	RORg inh	ELG1 DNA repair
O=C(NCC12CC3CC(CC(C3)C1)C2)c1nn2c(c1Cl)NC(c1ccco1)CC2C(F)(F)F (centres undefined)	19	14µM*	0%	u	u
COc1cccc(/C=N/NC(=O)CNC(=O)C2COc3ccccc3O2)c1O (centres undefined)	7	0.45µM*	0%	0.35µM*	-7%
COc1cccc(-c2ccc(SCC(=O)NC3CCCCC3)nn2)c1	-4	-2%	-1%	-18%	-20%
O=C(Nc1nccs1)c1ccc(-c2ccc(F)c(Cl)c2)o1	-9	u	0%	7.9µM*	u
CCNC(=S)N1CCc2cc(OC)c(OC)cc2C1COc1ccc(OC)cc1 (centres undefined)	4	-17%	3%	6%	u
O=C(CC12CC3CC(CC(C3)C1)C2)NCC(c1ccc(F)cc1)N1CCOCC1 (centres undefined)	5	-17%	0%	20%	6%
CCOc1ccc(CCN2CN(C3CCCCC3)CNC2=S)cc1OCC	-13	8.9µM*	0%	2.8µM*	0%
O=C(CSCc1ccccc1)N1CCN(c2ccc(F)cc2)CC1	-11	-12%	0%	u	28%
C/C(=N\NC(N)=O)c1ccc(Cl)s1	10	-4%	0%	17%	13%
S=C(Nc1ccc(Cl)cc1)NN1CCOCC1	-10	u	-1%	11µM*	10%
CCOC(=O)Cc1csc(NC(=O)CN2CCN(c3ccccc3)CC2)n1	-3	-4%	0%	1%	-8%
Cc1[nH]nc(-c2ccc(O)c(C)c2O)c1Oc1ccccc1	-26	u	1%	u	u
COc1ccc(N(C(C)C(=O)N2CCC(Cc3ccccc3)CC2)S(C)(=O)=O)cc1 (centres undefined)	-18	u	0%	u	u
COc1ccccc1NC(=S)N(Cc1ccco1)Cc1cc2cc(C)c(C)cc2[nH]c1=O	-10	u	1%	-3%	u
Cc1cc2ccccc2n1CCNC(=O)c1ccccc1	10	2.5µM*	-1%	4.5µM*	u
O=C(Cc1cccs1)Nc1nnc(SCc2ccc(C(F)(F)F)cc2)s1	-4	-13%	0%	10µM*	15%
N#C/C(=C\c1c(Cl)cccc1Cl)c1nc2ccccc2o1	2	-28%	23µM*	u	3%
COC(=O)c1cnn(-c2nc(OC)cc(OC)n2)c1C	-3	-5%	-1%	-19%	-6%
Oc1ccc(Br)cc1-c1nc2cnccn2c1NC1CCCC1	34	u	0%	22µM*	23µM*
CC(=O)N(C)c1ccc(N=Nc2c(C)[nH]n(C(N)=S)c2=O)cc1	-10	3.2µM*	0%	0.35µM*	u
COc1cccc(CN(C)S(=O)(=O)c2c(C)noc2C)c1OC	5	x	0%	x	9%
Nc1c(C(=O)NCc2ccco2)c2nc3ccccc3nc2n1CCc1ccccc1F	-3	16%	3%	-24%	-29%
COc1cccc(/C=N/NC(=O)c2ccc(=O)n(C)c2)c1O	-10	3.2µM*	-1%	0.63µM*	u
O=S1(=O)OC(c2ccc(O)cc2)(c2ccc(O)cc2)c2ccccc21	x	-21%	x	-6%[10 µM]	x

High-throughput results as filed in PubChem BioAssay.
